# Source: PubChem BioAssay AID1778 (Sanford-Burnham Center for Chemical Genomics, 2009)
# Several values for one entry are separate records, joined by “and”; a condition that tells them apart may be missing. Equal entries are not always repeated. In all, about 290,000 compounds went through this assay and about 260 (0.09%) were called active. For the sample, actives were picked, then their nearest neighbours and some compounds at random. Measured potencies and affinities stand elsewhere. Values without a mark were called inactive. Cut-off read from the data, not from the text of the source: active = inhibition above about 50%; inactive = the rest.
# Target: Kappa-type opioid receptor (Homo sapiens) (UniProt P41145)
# Sequence (P41145 whole entry, looked up): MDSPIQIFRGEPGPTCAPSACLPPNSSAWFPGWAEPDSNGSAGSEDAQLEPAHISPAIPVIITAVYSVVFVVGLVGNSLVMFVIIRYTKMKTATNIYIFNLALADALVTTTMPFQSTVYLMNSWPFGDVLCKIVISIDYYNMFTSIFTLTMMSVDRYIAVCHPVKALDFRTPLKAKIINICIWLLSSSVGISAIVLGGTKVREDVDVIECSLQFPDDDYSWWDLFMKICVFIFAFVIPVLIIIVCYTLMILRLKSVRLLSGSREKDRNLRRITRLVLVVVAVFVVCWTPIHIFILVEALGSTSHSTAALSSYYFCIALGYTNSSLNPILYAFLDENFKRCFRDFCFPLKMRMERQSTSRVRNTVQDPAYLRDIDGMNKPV
# Assay: KOR antagonists, beta-arrestin recruitment, cell-based, luminescence, uHTS (AID 1778)
# Conditions: antagonist mode, active compounds read high; at 10 µM unless noted
row,Compound,inhibition
1,Cc1ccc(NC(=S)NCCCN2CCOCC2)cc1C,50% (active)
2,COc1cccc2sc(Nc3nc(-c4ccncc4)cs3)nc12,-21.7%
3,COc1ccc(C(NC(=O)c2ccc(=O)[nH]c2)C(=O)Nc2ccc(C(C)C)cc2)cc1 (configuration not stated),-5%
4,COc1ccc([N+](=O)[O-])cc1NC(=O)Cc1c(Cl)cccc1Cl,15.2%
5,Cc1ccc(COC(=O)c2nn(C)c(=O)c3ccccc23)cc1,-20%
6,O=C(OCCCOc1ccc(F)cc1)c1ccc(O)cc1O,-20.5%
7,COc1ccc(C(=O)Nc2ccccc2C(=O)N/N=C/c2ccncc2)cc1OC,-18.4%
8,COCCOC(=O)c1[nH]c2c(c1C)C(=O)CC(c1ccc(OC)c(OC)c1)C2 (configuration not stated),-5.3%
9,COc1ccccc1OC(C)C(=O)NNC(=S)NC1CCCC1 (configuration not stated),1.5%
10,Fc1ccc2[nH]c3c(c2c1)CN(C(=S)NCc1ccccc1)CC3,-9.6%
11,CCn1c(=O)c2sccc2n2c(CCCC(=O)NCCc3ccc(S(N)(=O)=O)cc3)nnc12,-3%
12,CN(C)c1cc(Nc2cccc(O)c2)c([N+](=O)[O-])c2nonc12,-7.7%
13,O=c1cc(-c2ccccc2)nc(Cc2c(Cl)cccc2Cl)[nH]1,29.4%
14,CC(=O)c1ccc(NC(=S)N2CCCC(CO)C2)cc1 (configuration not stated),35.3%
15,CCNC(=O)NC(=O)C(C)OC(=O)CCS(=O)(=O)c1ccc(C)cc1 (configuration not stated),-30.7%
16,CCOC(=O)N1CCN(C(=O)Nc2sc3nc4n(c(=O)c3c2C)CCC(C)CC4)CC1 (configuration not stated),-7.4%
17,O=C(N/N=C/c1ccccn1)c1ccccc1,30.7%
18,N=C1/C(=C\c2ccc(-c3cccc(Cl)c3)o2)C(=O)N=C2SC=C(c3ccccc3)N12,29.8%
19,COc1ccc(C(=O)/C=C/C(=O)N(CC(=O)NC2CCCCC2)Cc2ccccc2OC)c(O)c1,56.3% (active)
20,CSc1oc(-c2ccccc2)nc1S(=O)(=O)c1ccc(F)cc1,-25.9%
21,COc1ccc(-c2nc(C)sc2CC(=O)O)cc1,-5.7%
22,COc1ccc(/C=C/c2ccc3c(Br)ccc(O)c3n2)cc1,0.3%
23,Cc1ccc(C(=O)CC(=O)c2ccccc2)cc1,-30.1% [at 20 µM]
24,N/C(=N\OC(=O)c1ccc2c(c1)OCO2)c1cccnc1,-2.2% [at 20 µM]

row,Compound,inhibition
1,Cc1cccnc1Nc1nc(-c2ccc(O)cc2)cs1,17.8%
2,CCOC(=O)c1c(N)sc(C(O)(C(F)(F)F)C(F)(F)F)c1-c1ccc(F)cc1,-27.6%
3,CC(NC(=O)Cn1cc(C(F)(F)F)ccc1=O)c1ccc(F)cc1 (configuration not stated),-19.7%
4,Cn1c(=O)[nH]c(=O)c2c1nc(NCCN)n2CCOc1ccccc1,-30.9% [at 20 µM]
5,CCOc1ccc(C(=O)Nc2ccc3c(c2)OCCO3)cc1,-31.1%
6,COc1ccc(CNC(=O)C2CCC(CNS(=O)(=O)c3ccc(C)cc3)CC2)cc1 (configuration not stated),5.5%
7,COc1ccc(NC(=O)CSc2nc3sc(C)cc3c(=O)n2C)c(OC)c1,-25.7%
8,CCCN1C2CCCC1CC(NC(=O)c1ccccc1OCC)C2 (configuration not stated),12%
9,COc1ccc(N)c2c1C(=O)c1ccccc1C2=O,20.4%
10,O=C(NCc1ccccc1)c1c(Cl)nc(Cl)c(Cl)c1Cl,58.5% (active)
11,Oc1ccccc1N=Nc1nc(-c2ccccc2)c(-c2ccccc2)[nH]1,33.6%
12,Cc1ccc(N(C(=O)CNC(=O)c2ccco2)C(C(=O)NCC2CCCO2)c2ccccc2)cc1 (configuration not stated),-12.5%
13,CN(C)C(=O)c1c2c(nc3ccccc13)-c1ccccc1CC2,7.9%
14,CCCNC(=O)COc1cccc(C(=O)NCc2ccccc2)c1,16.7%
15,O=C(N/N=C/c1ccoc1)c1cc(Br)ccc1O,-13.2%
16,CCOC(=O)C(CSCC(=O)c1ccc(Br)cc1)NC(=O)OC(C)(C)C (configuration not stated),3.7%
17,O=C(O)CCC(=O)N1N=C(c2cccs2)CC1c1cccc([N+](=O)[O-])c1 (configuration not stated),-24.4% [at 20 µM]
18,Clc1cc2cccnc2c2ccccc12,1.4%
19,CCSc1nc2c(cnn2-c2ccc(C)cc2)c(=O)[nH]1,-21.4%
20,COc1cccc(NC(=O)C2CCN(C(=O)NC3CCCCC3)CC2)c1,-51.6%
21,O=C1CC(C2CCCO2)C(=O)N1c1ccccc1 (configuration not stated),-21.9%
22,Cc1cc(NS(=O)(=O)c2ccc(NC(=O)c3ccc(Cl)cc3Cl)cc2)no1,-5.5%
23,CC(/C=C\c1cccnc1)=C/C(=O)O,-0.4% and 17.9%
